# According to PubChem BioAssay AID710 (SRMLSC, 2007):
# The campaign covered roughly 98,000 compounds. About 150 (0.15%) were called active.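 Rule for the calls: active = growth inhibition above about 50% at one test dose (limit read from the data); inactive = the rest.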 The list comes from a sample in which actives are over-represented; it also holds similar structures and randomly drawn compounds.
# Assay: growth inhibitors of wild-type E. coli, primary screen, strain BW25113, expanded library, OD600 (AID 710);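 note: growth measured after 20 h incubation at 37 °C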
# Conditions: OD600 absorbance, at 100 µM, hits give high values
row,Structure (SMILES),growth inhibition
1,CCCOc1ccc(C2NC(=O)NC(c3ccccc3)=C2C(C)=O)cc1OCC (stereo not given),-2% (inactive)
2,Cc1cccc(NC(=O)/C(=C\c2ccco2)NC(=O)c2ccccc2)c1,-2% (inactive)
3,Cn1c(-c2sc3cc(C(F)(F)F)cnc3c2-c2ccccc2)n[nH]c1=S,-2% (inactive)
4,O=C(CN1CCSCC1)N/N=C/c1ccc(F)cc1,2% (inactive)
5,CCc1nnc(NC(=O)CCC(=O)NCc2ccccc2OC)s1,-2% (inactive)
6,CCN(CC)C(=O)CSC1c2ccccc2C(=O)N1c1ccccc1 (stereo not given),1% (inactive)
7,S=c1[nH]nc(-c2ccc(Cl)cc2)n1CC1CCCO1 (stereo not given),2% (inactive)
8,CCN(CC)S(=O)(=O)c1ccc(N(C)Cc2ccc(C(F)(F)F)cc2)nc1,-2% (inactive)
9,CC(C)Cn1cnc2c1c(=O)n(CC(O)c1ccccc1)c(=O)n2CC(C)C (stereo not given),8% (inactive)
10,CC(=O)c1ccc2c(c1)c1ccccc1n2CC(C)C,-1% (inactive)
11,O=C(/C=C/NNC(=O)c1cccc(Br)c1)c1ccccc1,-3% (inactive)
12,O=C(CC(O)(C(F)(F)F)C(F)(F)F)Nc1ccc(Cl)c(Cl)c1,88% (active)
13,COC(=O)C1=C(Nc2ccc(OC)cc2)C=C(C)C(C(=O)OC)C1c1ccc(C)cc1 (stereo not given),-13% (inactive)
14,Cc1ccc(NC(=S)NC2CCCC2)cc1,10% (inactive)
15,NC(=O)COc1ccc(/C=N/NC(=O)C2CCCN2S(=O)(=O)c2ccc(Cl)cc2)cc1 (stereo not given),6% (inactive)
16,Cc1ccc(-n2nc3ccc(NC(=O)/C=C/c4ccco4)cc3n2)cc1C,-1% (inactive)
17,S=c1[nH]nc2c3c4c(sc3ncn12)CCCC4,1% (inactive)
18,O=C(Nc1ccc2nc3n(c(=O)c2c1)CCCCC3)c1ccccc1Cl,-6% (inactive)
19,O=C(CCN1C(=O)c2ccccc2C1=O)Nc1cccc(F)c1,0% (inactive)
20,CCOCCOCCC(C(=O)O)P(=O)(c1ccccc1)c1ccccc1 (stereo not given),7% (inactive)
21,N#Cc1ccc(-c2ccc(Cl)cc2)nc1Oc1ccc(F)cc1,-7% (inactive)
22,CCOc1ccccc1NC(=O)C12CC3CC(C1)CC(c1ccc(C)cc1)(C3)C2,-16% (inactive)
23,CSc1ccccc1NC(=O)c1cc(C2CC2)on1,6% (inactive)
24,C=CCOC(=O)C1=C(C)NC(C)=C(C(=O)OCC=C)C1c1cccs1,5% (inactive)
25,CCCN(Cc1cc2cccc(C)c2[nH]c1=O)S(C)(=O)=O,2% (inactive)
26,O=[N+]([O-])c1ccccc1OCCCCN1CCCCC1,8% (inactive)
27,CCOC(=O)c1cc2c(ccn2C)n1CC(=O)N1CCC(C)CC1,-6% (inactive)
28,Cc1ccc(OCC(=O)Nn2cnc3ccccc32)cc1,5% (inactive)

row,Structure (SMILES),growth inhibition
1,COc1ccc(/C(N)=N/OC(=O)Oc2ccccc2)cc1,-14% (inactive)
2,Nc1c(-c2ccc(F)cc2)cnn1C1CCS(=O)(=O)C1 (stereo not given),15% (inactive)
3,COC(=O)c1ccc(CSc2nc3cc(Cl)ccc3o2)cc1,-5% (inactive)
4,CCC(=O)N(Cc1ccccc1)c1ccccn1,-3% (inactive)
5,CCOc1ccc(C(O)Cn2c(=N)n(CCN3CCCCC3)c3ccccc32)cc1 (stereo not given),-1% (inactive)
6,CN(C)c1nc(N)nc(CSc2ccccn2)n1,-1% (inactive)
7,Cc1ccc(S(=O)(=O)N(CC(=O)N/N=C/c2ccc(F)cc2)c2cccc3cccnc23)cc1,-18% (inactive)
8,O=c1[nH]n(-c2cccc(Cl)c2)c2ncccc12,-6% (inactive)
9,CCOc1ccc(NC(=O)c2ccccc2NS(C)(=O)=O)cc1,-4% (inactive)
10,Cc1cc(-c2ccccc2)nc(N2CCC(C(=O)NC34CC5CC(CC(C5)C3)C4)CC2)n1,-9% (inactive)
11,CCn1c(/C=C/c2ccc([N+](=O)[O-])o2)nc2ccccc2c1=O,6% (inactive)
12,S=C1SCN(CCN2CCOCC2)CN1Cc1ccccc1,50% (active)
13,Cc1ccc(C)c(N2C(=O)CS/C2=N\NC(=O)c2ccccc2Cl)c1,1% (inactive)
14,OCCNc1nc2ccccc2[nH]1,2% (inactive)
15,CCCCNC(=O)C1CCCN(S(=O)(=O)c2ccc(S(=O)(=O)NCC(C)C)cc2)C1 (stereo not given),-1% (inactive)
16,CCOC(=O)CSc1ncc(-c2cccc(Cl)c2)cn1,2% (inactive)
17,COc1ccc(/C=C2\CCCC3C2=NN(C(=O)c2scnc2C)C3c2ccc(OC)cc2)cc1 (stereo not given),-16% (inactive)
18,CCCC(=O)Nc1nc2ccc(NC(=O)c3cccnc3)cc2s1,8% (inactive)
19,CN(Cc1nc2ccccc2c(=O)[nH]1)Cc1cc(=O)oc2ccc3ccccc3c12,-4% (inactive)
20,Cc1nonc1NC(=O)c1ccccc1Br,-2% (inactive)
21,CCN(CC)S(=O)(=O)c1ccc2c3c(cccc13)C(=O)S2,1% (inactive)
22,O=C(Nc1cccc(Cl)c1)Nc1nnc(-c2ccccc2)o1,2% (inactive)
23,CCOc1cccc(SCc2noc(C(=O)NC(C)C)c2C(=O)O)c1,-4% (inactive)
24,C=CCn1c(SCC(=O)c2ccc(Br)cc2)nnc1C(C)NC(=O)Cc1ccc(OC)cc1 (stereo not given),4% (inactive)
25,Cc1cccc(NC(=O)C(C)N2C(=O)C3C4CC(C(Br)C4Br)C3C2=O)c1 (stereo not given),7% (inactive)
26,COC(=O)COc1ccc(S(=O)(=O)Nc2ccc(NC(C)=O)cc2)cc1,0% (inactive)
27,CCOc1ccc(N=C2NC(=O)S/C2=C\c2ccc(O)cc2)cc1,-8% (inactive)
